Measured values published in PubChem BioAssay (NCATS).
Records with an inconclusive call do not appear. The source made the active and inactive calls. Unless noted, the call rests on the fitted dose curve; in most records, active means well fitted curve in the direction sought with a large enough effect; inconclusive means small, poorly fitted or top-dose-only effect, or another doubt; inactive means no such curve, though single readings can be large; an effect the other way counts as inactive or inconclusive.

How the values were obtained:
[1] = qHTS to identify inhibitors of the type 1 interferon - major histocompatibility complex class I in skeletal muscle: primary screen against the NCATS LOPAC collection (AID 1347405); conditions: iHSKM muscle cells, IFN-b-induced MHC-I HiBiT luminescence, 24 h; series mostly up to 45.9 µM;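 further: lytic HiBiT luminescence reporting HLA-B protein level; on the % scale 0 is the no-effect control and ±100 the full control effect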
Summary of the method: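 Immortalized human C25cl48 myoblasts with HiBiT knocked into endogenous HLA-B*08:01 were stimulated with 4.0 ng/ml IFN-beta and given compounds in a 7-point, 1:4.3 titration from 46 uM final; after 24 hrs, lytic HiBiT luminescence was read.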

[2] = qHTS to identify inhibitors of the type 1 interferon - major histocompatibility complex class I in skeletal muscle: primary screen against the NCATS Pharmaceutical Collection (AID 1347407); conditions: human skeletal muscle cells, IFN-b-induced MHC-I HiBiT luminescence, 24 h; series mostly up to 45.9 µM;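 further: luminescence of HiBiT knocked into endogenous HLA-B as interferon-induced MHC class I level; on the % scale 0 is the no-effect control and ±100 the full control effect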
Summary of the method: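 Immortalized human myoblasts (C25cl48) with HiBiT knocked into endogenous HLA-B*08:01 were stimulated with 4 ng/ml IFN-beta and treated with compounds (8-point, 1:5, top 46 uM final) for 24 h at 37 C; HiBiT lytic luminescence read.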

[3] = qHTS for inhibitors of adenylyl cyclases using a fission yeast platform: a pilot screen against the NCATS LOPAC library (AID 1347410);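 further: plate controls were DMSO vehicle for no effect and DPI positive control for full effect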; conditions: S. pombe CHP2027, fbp1-GFP fluorescence, 18 h; series mostly up to 57.5 µM
Summary of the method: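 S. pombe CHP2027 (AC9-GNAS-PDE4D2) carrying a PKA-repressed fbp1-GFP reporter was exposed to LOPAC compounds (final up to 57 µM) for 18 h at 30C in the dark, in EMM with histidine, lysine and uracil; GFP gain-of-signal read by laser scanning cytometry.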

[4] = qHTS to identify inhibitors of the type 1 interferon - major histocompatibility complex class I in skeletal muscle: primary screen against the NCATS Mechanism Interrogation Plate v5.0 (MIPE) Libary (AID 1347411); conditions: iHSKM cells + IFN-b, HiBiT-tagged MHC-I luminescence, 24 h; series mostly up to 45.8 µM;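 further: plate controls were vehicle for no effect and reference inhibitor for full effect; nearly all actives have a fitted effect of over 65% in size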
Summary of the method: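 Immortalized human C25cl48 myoblasts with HiBit knocked into endogenous HLA-B*08:01 were stimulated with 4.0 ng/ml IFN-beta and exposed to compounds (11-point 1:3 titration, top 46 uM final) for 24 hrs at 37 C; HiBiT lytic luminescence measured.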

[5] = molecular target: Protein phosphatase 1D (Homo sapiens) (UniProt O15297); assay: Rhodamine-PBP qHTS Assay for Modulators of WT P53-Induced Phosphatase 1 (WIP1) (AID 1347425); conditions: recombinant WIP1, Rhodamine-PBP phosphate fluorescence, real-time; series mostly up to 57.5 µM; further: % of control where 0% means no effect
Sequence of Protein phosphatase 1D (Homo sapiens) (O15297 whole entry, looked up): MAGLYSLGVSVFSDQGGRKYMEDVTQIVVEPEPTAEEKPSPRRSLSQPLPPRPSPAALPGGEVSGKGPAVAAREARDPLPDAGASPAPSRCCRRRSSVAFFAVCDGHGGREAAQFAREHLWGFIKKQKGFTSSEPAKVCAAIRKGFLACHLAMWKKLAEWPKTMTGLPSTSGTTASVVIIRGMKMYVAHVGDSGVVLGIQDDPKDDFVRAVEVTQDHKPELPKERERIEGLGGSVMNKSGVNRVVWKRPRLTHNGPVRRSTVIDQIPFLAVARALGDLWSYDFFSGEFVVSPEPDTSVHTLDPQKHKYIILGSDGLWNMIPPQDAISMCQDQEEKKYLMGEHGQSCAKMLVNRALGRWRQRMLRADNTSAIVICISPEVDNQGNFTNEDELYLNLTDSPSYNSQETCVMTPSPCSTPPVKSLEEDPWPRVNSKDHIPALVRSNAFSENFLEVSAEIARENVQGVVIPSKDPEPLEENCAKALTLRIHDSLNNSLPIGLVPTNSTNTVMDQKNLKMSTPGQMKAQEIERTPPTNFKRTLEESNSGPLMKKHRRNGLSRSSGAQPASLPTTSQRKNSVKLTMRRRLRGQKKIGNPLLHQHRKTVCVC
Summary of the method: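 Read-out: Rhodamine-PBP fluorescence (ex 525/em 598 nm) for released Pi, read each minute for 11 min after adding 10 uM VEPPL-pS-QETFS; signal taken as f1 minus pre-substrate f0. Enzyme 5 nM WIP1 with 1 hr room-temperature compound preincubation.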

[6] = Validation qHTS assay for inhibitors of Activation Induced Cytidine Deaminase (AID): UDG Counterscreen signal (AID 1347427); conditions: biochemical UDG counterscreen, fluorescence signal; series mostly up to 115 µM; further: 0% is about no effect
Summary of the method: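 Counterscreen read of UDG activity (2 U/mL, 4/3x) in the FRET deamination format with AID (1 uM, 4/3x), DJC20/DJC23 substrates (250 nM, 4x), 4 h at room temperature. NaOH stop, fluorescence at 560 ex/665 em.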

[7] = molecular target: Single-stranded DNA cytosine deaminase (Homo sapiens) (UniProt Q9GZX7); assay: Validation qHTS assay for inhibitors of Activation Induced Cytidine Deaminase (AID): AID signal (AID 1347429); conditions: Recombinant AID, FRET ssDNA deamination with UDG, fluorescence; series mostly up to 115 µM; further: on the % scale 0 is the no-effect control and ±100 the full control effect
Sequence of Single-stranded DNA cytosine deaminase (Homo sapiens) (Q9GZX7 whole entry, looked up): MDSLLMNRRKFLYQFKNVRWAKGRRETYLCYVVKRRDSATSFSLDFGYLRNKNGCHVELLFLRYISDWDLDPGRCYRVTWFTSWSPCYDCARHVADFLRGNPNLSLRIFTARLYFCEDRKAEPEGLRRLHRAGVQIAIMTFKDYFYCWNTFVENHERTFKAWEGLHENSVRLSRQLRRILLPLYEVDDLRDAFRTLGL
Summary of the method: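 AID and UDG were combined and compounds added at final up to 114 uM, then DJC20/DJC23 FRET substrate was added for 4 hr at room temperature. NaOH was then added for 30 min before fluorescence was read at 540/590 nm.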

[8] = Primary qHTS for inhibitors of SARS-S pseudo-typed particle cell entry (AID 1479145; calls by dose curve; further: nearly all actives have a fitted effect of over 45% in size); conditions: SARS-S pseudotyped particle cell entry, luciferase reporter; series mostly up to 57.1 µM
[9] = Primary qHTS for Huh7 cytotoxicity: counterscreen for inhibitors of MERS-S pseudotyped particle cell entry (AID 1479147; calls by dose curve); conditions: cell viability read-out; series mostly up to 57.1 µM
[10] = Primary qHTS for inhibitors of MERS-S pseudo-typed particle cell entry (AID 1479149; calls by dose curve; further: nearly all actives have a fitted effect of over 60% in size); conditions: MERS-S pseudotyped particle entry, luciferase; series mostly up to 57.1 µM
[11] = Primary qHTS for Vero E6 cytotoxicity: counterscreen for inhibitors of SARS-S pseudo-typed particle cell entry (AID 1479150; calls by dose curve); conditions: cell viability; series mostly up to 57.1 µM
[12] = Primary qHTS for inhibitors of La Crosse Virus (LACV) - induced cell death in SH-SY5Y cells (AID 1508616); conditions: SH-SY5Y LACV cytopathicity rescue, ATP luminescence, 6 d; series mostly up to 4.29 µM;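 further: top concentration of the series differs between compounds; 0% = infected DMSO wells and 100% = uninfected DMSO wells; higher means more rescue of cells from virus-induced death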
Summary of the method: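 Luminescent ATP readout (ATPLite 1step, 5 min room temperature) measured rescue from LACV-induced death after 6 days of infection at 0.01 MOI; normalized to infected DMSO wells and uninfected DMSO wells.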

[13] = molecular target: Calcium and integrin-binding protein 1 (Homo sapiens) (UniProt Q99828); assay: Validation qHTS for Identification of Calcium Integrin Binding protein 1 (CIB1) Competitor (AID 1508618); conditions: CIB1-GST / FITC-alphaIIb peptide fluorescence polarization; series mostly up to 114 µM; further: on the % scale 0 is the no-effect control and ±100 the full control effect
Sequence of Calcium and integrin-binding protein 1 (Homo sapiens) (Q99828 whole entry, looked up): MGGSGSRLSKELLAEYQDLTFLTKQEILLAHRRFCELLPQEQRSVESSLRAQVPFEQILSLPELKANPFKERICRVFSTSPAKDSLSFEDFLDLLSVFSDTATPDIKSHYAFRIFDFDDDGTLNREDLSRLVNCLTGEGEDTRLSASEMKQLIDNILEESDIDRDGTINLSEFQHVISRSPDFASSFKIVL
Summary of the method: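 CIB1-GST (1 uM final) in 5 mM HEPES pH 7.4, 125 mM NaCl, 5 mM CaCl2, 0.01% Tween20 was preincubated 15 min at room temperature with compound (up to 114 uM), then FITC-alphaIIb peptide (100 nM) added for 15 min; fluorescence polarization read.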

[14] = molecular target: Calcium and integrin-binding protein 1 (Homo sapiens) (UniProt Q99828); assay: Primary qHTS for Identification of Calcium Integrin Binding Protein 1 (CIB1) Competitor (AID 1508620); conditions: CIB1-GST / FITC-alphaIIb peptide fluorescence polarization; series mostly up to 114 µM
Summary of the method: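 CIB1-GST (1 uM final) and compound incubated 15 min at room temperature before adding FITC-alphaIIb peptide tracer (100 nM final). Competition for binding read by fluorescence polarization (ex 480, em 540) after another 15 min at room temperature.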

[15] = molecular target: Protein phosphatase 1D (Homo sapiens) (UniProt O15297); assay: RapidFire Mass Spectrometry qHTS Assay for Modulators of WT P53-Induced Phosphatase 1 (WIP1) (AID 1347424); conditions: WIP1 dephosphorylation of phosphopeptide, RapidFire MS; series mostly up to 63 µM;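 further: amount of dephosphorylated VEPPL-S-QETFS peptide product formed by WIP1; plate controls were DMSO wells for no effect and GSK830371 inhibitor control at 10 µM for full effect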
Summary of the method: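 10 nM WIP1 + cpd, 1 h RT; + 2 uM VEPPL-pS-QETFS, 5 min RT; stop 0.5% formic acid; labelled product standard 1 uM; RapidFire MS. Buffer 50 mM Tris pH 7.5, 30 mM MgCl2, 1 mM TCEP.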

O=P1(N(CCCl)CCCl)NCCCO1 (stereo not given)
inactive: outcome [1] | Potency [2] | outcome [3] | Potency [4] | outcome [5] | outcome [6] | outcome [7] | Potency [8] | Potency [9] | Potency [10] | Potency [11] | outcome [12] | outcome [13] | Potency [14]

CCC(C)C(C)(COC(N)=O)COC(N)=O (stereo not given)
inactive: Potency [2] | Potency [15] | outcome [5] | Potency [8] | Potency [9] | Potency [10] | Potency [11] | outcome [12] | Potency [14]

C[C@]12Cc3cn[nH]c3C[C@@H]1CC[C@@H]1[C@@H]2CC[C@@]2(C)[C@H]1CC[C@]2(C)O
inactive: Potency [2] | Potency [4] | outcome [5] | outcome [12] | Potency [14]

CN1C(=O)CCS(=O)(=O)C1c1ccc(Cl)cc1 (stereo not given)
inactive: outcome [1] | Potency [2] | outcome [3] | Potency [4] | Potency [15] | outcome [5] | outcome [6] | outcome [7] | Potency [8] | Potency [9] | Potency [11] | outcome [12] | outcome [13] | Potency [14]

CCCCCN(C)CCC(O)(P(=O)(O)O)P(=O)(O)O
inactive: outcome [1] | outcome [3] | activity change, negative = inhibition [8] -12.9% [at 11.4 µM] | activity change, negative = cytotoxicity [9] 3.48% [at 11.4 µM] | activity change, negative = inhibition [10] -24.6% [at 11.4 µM] | activity change, negative = cytotoxicity [11] 1.39% [at 11.4 µM] | outcome [13]

CNC(C)(C)Cc1ccccc1
inactive: Potency [2] | Potency [15] | outcome [5] | Potency [8] | Potency [9] | Potency [10] | Potency [11] | outcome [12] | Potency [14]

CC(C)(C)NCC(O)c1cc(Cl)c(N)c(C(F)(F)F)c1 (stereo not given)
inactive: Potency [2] | Potency [15] | outcome [5] | Potency [8] | Potency [9] | Potency [10] | Potency [11] | outcome [12] | Potency [14]

COc1cccc(C(=O)CCN[C@@H](C)[C@H](O)c2ccccc2)c1
inactive: Potency [2] | Potency [15] | outcome [5] | Potency [9] | Potency [10] | Potency [11] | outcome [12] | Potency [14]
